Where “and” joins values, the source holds several entries; their conditions need not be identical. Equal entries are not always repeated. Calls of active or inactive are those of the source. The calls were made as follows: active = hit-call score of the fitted dose curve at least 0.9, where 1 is the maximum; inactive = score below 0.9.

The AC50 is the midpoint of the concentration-response curve, whichever way the signal moves.

Read-out in the first assay: Monocyte Chemoattractant Protein-1 (MCP1), CCL2 (gene 6347)
As to the kind of experiment: BSK_LPS_MCP1: BioMAP Diversity Plus: LPS Assay for Monocyte Chemoattractant Protein-1 (MCP1) Biomarker Activity (AID 2283081).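 As to AC50: secreted MCP-1 protein quantified by ELISA in culture supernatant.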 Particulars: primary human HUVEC with PBMC; actives raise or lower the signal. The method in brief: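 ELISA read-out of MCP-1 after 24 h chemical dosing of a human umbilical vein endothelial cell/peripheral blood mononuclear cell co-culture stimulated with LPS. Gain or loss of signal fitted relative to DMSO controls.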
Regarding `O=C(O)c1cn(C2CC2)c2cc(N3CCNCC3)c(F)cc2c1=O`, the result was inactive.

As to `C=C(C)C(=O)O[C@H]1C[C@@H]2CC[C@@]1(C)C2(C)C`, the AC50 is 31.1 µM (active).

Consider `CCCCCCCCCCCCCCCCCC(=O)OCC(CC)CCCC` (stereo unspecified), for which the outcome was inactive.

With `CC(C)(COC(=O)c1ccccc1)COC(=O)c1ccccc1`, the outcome was inactive.

As for `O=C(O)C[C@H](O)C[C@H](O)/C=C/c1c(C2CC2)nc2ccccc2c1-c1ccc(F)cc1`, the outcome was inactive.

Consider `CCc1c(C)cc(N)c(CC)c1N`, for which the outcome was inactive.

Consider `CC(=O)OCCC(C)CC(C)(C)C` (stereo unspecified), for which the outcome was inactive.

Take `O=C(O)c1cn(-c2ccc(F)cc2)c2cc(N3CCNCC3)c(F)cc2c1=O`: the outcome was inactive.

`CCn1c2ccccc2c2cc(N)ccc21`: the AC50 was 1.24 µM (active).

With `O=C1OC2(c3cc(Br)c(O)c(Br)c3Oc3c2cc(Br)c(O)c3Br)c2c(Cl)c(Cl)c(Cl)c(Cl)c21`, the AC50 was 4.59 µM (active).

Take `OC1OC[C@@H](O)[C@H](O)[C@H]1O` (stereo partly specified): the result was inactive.

Consider `BrC1CCC(Br)C(Br)CCC(Br)C(Br)CCC1Br` (stereo unspecified), for which the outcome was inactive.

With `Nc1cc([N+](=O)[O-])ccc1Cl`, the outcome was inactive.

For the molecule `CC(=O)O[C@]1(C(C)=O)CC[C@H]2[C@@H]3C[C@H](C)C4=CC(=O)CC[C@]4(C)[C@H]3CC[C@@]21C`, the outcome was inactive.

As for `CCCCC(CC)COC(=O)/C=C\C(=O)OCC(CC)CCCC` (stereo unspecified), the outcome was inactive.

With `CCCCCCCCCC=O`, the outcome was inactive.

Take `CC1COc2ccccc2N1C(=O)C(Cl)Cl` (stereo unspecified): the AC50 was 5.75 µM (active).

For `O=P(c1ccccc1)(c1ccccc1)c1ccccc1`, the result was inactive.

`OC[C@H]1O[C@H](O[C@]2(CCl)O[C@H](CCl)[C@@H](O)[C@@H]2O)[C@H](O)[C@@H](O)[C@H]1Cl`: the outcome was inactive.

In the case of `Nc1cc([N+](=O)[O-])ccc1O`, the outcome was inactive.

In the case of `c1ccc2sc(SN(C3CCCCC3)C3CCCCC3)nc2c1`, the outcome was inactive.

As to `COc1cc(C=O)ccc1OC(=O)C(C)C`, the outcome was inactive.

In the case of `CC(C)c1ccc(C(C)C)cc1`, the result was inactive.

Read-out in another assay: not listed separately
As to the kind of experiment: BSK_LPS_PGE2: BioMAP Diversity Plus: LPS Assay for Prostaglandin E2 (PGE2) Biomarker Activity (AID 2283082).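 As to AC50: secreted prostaglandin E2 measured by ELISA in LPS-stimulated co-culture.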 The settings on record: primary human HUVEC with PBMC; actives raise or lower the signal. The method in brief:
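Primary human endothelial cells and blood mononuclear cells, co-cultured with LPS, receive test chemical; PGE2 ELISA follows at 24 h, with SRB-stained parallel cultures flagging cytotoxicity.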
`O=C(O)c1cn(C2CC2)c2cc(N3CCNCC3)c(F)cc2c1=O`: the result was inactive.

Consider `C=C(C)C(=O)O[C@H]1C[C@@H]2CC[C@@]1(C)C2(C)C`, for which the outcome was inactive.

Consider `CCCCCCCCCCCCCCCCCC(=O)OCC(CC)CCCC` (stereo unspecified), for which the result was inactive.

For the molecule `CC(C)(COC(=O)c1ccccc1)COC(=O)c1ccccc1`, the outcome was inactive.

In the case of `O=C(O)C[C@H](O)C[C@H](O)/C=C/c1c(C2CC2)nc2ccccc2c1-c1ccc(F)cc1`, the outcome was inactive.

Consider `CCc1c(C)cc(N)c(CC)c1N`, for which the outcome was inactive.

`CC(=O)OCCC(C)CC(C)(C)C` (stereo unspecified): the outcome was inactive.

Turning to `O=C(O)c1cn(-c2ccc(F)cc2)c2cc(N3CCNCC3)c(F)cc2c1=O`, the result was inactive.

For the molecule `CCn1c2ccccc2c2cc(N)ccc21`, the AC50 is 5.42 µM (active).

On to `O=C1OC2(c3cc(Br)c(O)c(Br)c3Oc3c2cc(Br)c(O)c3Br)c2c(Cl)c(Cl)c(Cl)c(Cl)c21`, for which the AC50 is 3.33 µM (active).

As for `OC1OC[C@@H](O)[C@H](O)[C@H]1O` (stereo partly specified), the outcome was inactive.

In the case of `BrC1CCC(Br)C(Br)CCC(Br)C(Br)CCC1Br` (stereo unspecified), the AC50 is 3.87 µM (active).

With `Nc1cc([N+](=O)[O-])ccc1Cl`, the result was inactive.

As to `CC(=O)O[C@]1(C(C)=O)CC[C@H]2[C@@H]3C[C@H](C)C4=CC(=O)CC[C@]4(C)[C@H]3CC[C@@]21C`, the result was inactive.

On to `CCCCC(CC)COC(=O)/C=C\C(=O)OCC(CC)CCCC` (stereo unspecified), for which the result was inactive.

`CCCCCCCCCC=O`: the outcome was inactive.

As for `CC1COc2ccccc2N1C(=O)C(Cl)Cl` (stereo unspecified), the outcome was inactive.

Regarding `O=P(c1ccccc1)(c1ccccc1)c1ccccc1`, the result was inactive.

Turning to `OC[C@H]1O[C@H](O[C@]2(CCl)O[C@H](CCl)[C@@H](O)[C@@H]2O)[C@H](O)[C@@H](O)[C@H]1Cl`, the outcome was inactive.

With `Nc1cc([N+](=O)[O-])ccc1O`, the AC50 is 3.97 µM (active) and 6.28 µM (active).

With `c1ccc2sc(SN(C3CCCCC3)C3CCCCC3)nc2c1`, the AC50 is 13.1 µM (active).

Consider `COc1cc(C=O)ccc1OC(=O)C(C)C`, for which the outcome was inactive.

On to `CC(C)c1ccc(C(C)C)cc1`, for which the result was inactive.

(Values after PubChem BioAssay (EPA / NIEHS).)
